This note sets out measurements from PubChem BioAssay (NCATS).

Where “and” joins values, the source holds several entries; their conditions need not be identical. Equal entries are not always repeated. Unmarked numbers belong to inactive results. Inconclusive results are not listed. Where a structure was tested more than once in an assay, its records may differ in their call. Calls of active or inactive are those of the source. Unless noted, the call rests on the fitted dose curve; in most records, active means well fitted curve in the direction sought with a large enough effect; inconclusive means small, poorly fitted or top-dose-only effect, or another doubt; inactive means no such curve, though single readings can be large; an effect the other way counts as inactive or inconclusive.

Assay [1] is described as follows: Drug repurposing screens with cells derived from glioblastoma tumor samples (AID 1345199). Further: nearly all actives have a fitted effect of over 40% in size. Further: potency means the concentration at half of the fitted maximal effect. On activity, negative = cell killing: on the % scale 0 is the no-effect control and ±100 the full control effect. The settings on record: GBM patient neurospheres viability, ATP luminescence, 48 h. The method, boiled down:
(§1)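 Four patient lines of CD133+ GBM neurospheres were screened at several concentrations; hits were retested in those lines plus three slower-growing GBM lines, using 48-hour treatment and ATP-based viability.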

The next assay deals with C33A. The experiment in a line: Primary qHTS to identify gynecologic anti-cancer compounds using libraries of approved drugs and bioactive compounds (AID 1345084). Further: on the % scale 0 is the no-effect control and ±100 the full control effect; nearly all actives have a fitted effect of over 55% in size. The settings on record: Gynecologic cancer cell panel viability, ATPlite luminescence, 48 h; series mostly up to 57.5 µM. The method, boiled down:
(§2)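 Measured: luminescence after ATPlite addition (15 min, RT). Exposure: 48 h, 37 C, 5% CO2.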
(In general: Quantitative high-throughput screening tests each substance at several concentrations.)

A further assay deals with CAOV3. The description is as above. To be noted: Gynecologic cancer cell panel viability, ATPlite luminescence, 48 h; series mostly up to 57.5 µM. The method, boiled down: as §2
Background: Cellular ATP, detected with luciferase, serves as a proxy for viable cell number.

The next assay deals with CASKI. Described as above. To be noted: Gynecologic cancer cell panel viability, ATPlite luminescence, 48 h; series mostly up to 57.5 µM. The method in brief:
as §2

Another assay relates to Es-2. The description is as above. The settings on record: Gynecologic cancer cell panel viability, ATPlite luminescence, 48 h; series mostly up to 57.5 µM. The method in brief:
as §2

For the next assay, the system named is HeLa. Described as above. The settings on record: Gynecologic cancer cell panel viability, ATPlite luminescence, 48 h; series mostly up to 57.5 µM. The method in brief:
as §2

In a further assay the test system is Hek293T. The assay is described as above. To be noted: Gynecologic cancer cell panel viability, ATPlite luminescence, 48 h, control line for the selectivity index; series mostly up to 57.5 µM. The method in brief:
as §2

The next assay has as its system JEG-3. The assay is described as above. The settings on record: Gynecologic cancer cell panel viability, ATPlite luminescence, 48 h; series mostly up to 57.5 µM. The method, boiled down: as §2
In another assay the test system is Tov-21-G. The assay is described as above. The settings on record: Gynecologic cancer cell panel viability, ATPlite luminescence, 48 h; series mostly up to 57.5 µM. The method, boiled down:
as §2

A further assay deals with Tov112D. The assay is described as above. To be noted: Gynecologic cancer cell panel viability, ATPlite luminescence, 48 h; series mostly up to 57.5 µM. The method in brief: as §2
For the next assay, the system named is PA-1. The assay is described as above. The settings on record: Gynecologic cancer cell panel viability, ATPlite luminescence, 48 h; series mostly up to 57.5 µM. The method, boiled down:
as §2

The next assay concerns SKOV3. The assay is described as above. To be noted: Gynecologic cancer cell panel viability, ATPlite luminescence, 48 h; series mostly up to 57.5 µM. The method, boiled down: as §2
The subject of a further assay is OV90. The assay is described as above. To be noted: Gynecologic cancer cell panel viability, ATPlite luminescence, 48 h; series mostly up to 57.5 µM. The method in brief: as §2
A further assay relates to astro (control astrocytes). The assay is described as follows: Drug repurposing screens with cells derived from glioblastoma tumor samples (AID 1345199). Further: nearly all actives have a fitted effect of over 40% in size. Further: potency means the concentration at half of the fitted maximal effect. On activity, negative = cell killing: on the % scale 0 is the no-effect control and ±100 the full control effect. The settings on record: viability, ATP luminescence, 48 h; series mostly up to 45.9 µM. The method, boiled down: as §1
The target in assay [2] is Nuclear receptor subfamily 1 group I member 2 (Rattus norvegicus) (UniProt Q9R1A7). The experiment in a line: qHTS assay for small molecule activators of the rat pregnane X receptor (rPXR) signaling pathway (AID 651751; call rule not given here; further: 0% is about no effect). To be noted: rPXR reporter cells, luciferase (One-Glo), 24 h.
Sequence of Nuclear receptor subfamily 1 group I member 2 (Rattus norvegicus) (Q9R1A7 whole entry, looked up): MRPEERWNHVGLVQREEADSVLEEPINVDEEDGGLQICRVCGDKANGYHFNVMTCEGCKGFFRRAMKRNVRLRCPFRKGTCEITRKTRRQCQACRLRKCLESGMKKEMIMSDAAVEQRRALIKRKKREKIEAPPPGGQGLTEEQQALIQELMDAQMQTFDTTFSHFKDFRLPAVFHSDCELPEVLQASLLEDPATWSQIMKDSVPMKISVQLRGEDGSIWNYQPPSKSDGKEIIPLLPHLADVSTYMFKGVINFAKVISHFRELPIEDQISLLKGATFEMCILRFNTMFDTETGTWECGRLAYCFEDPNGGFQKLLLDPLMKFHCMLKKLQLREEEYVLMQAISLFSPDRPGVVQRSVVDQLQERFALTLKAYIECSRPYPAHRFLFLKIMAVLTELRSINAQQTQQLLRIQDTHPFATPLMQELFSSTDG
Assay [3] can be described thus: qHTS assay for small molecule activators of the human pregnane X receptor (PXR) signaling pathway (AID 720659; call rule not given here; further: 0% is about no effect).
Setting [4] is: at 91.6 µM (top of the series), tumour line B.
Setting [5] is: at 91.6 µM (top of the series), tumour line D.
The mark [6] stands for this setting: at 45.9 µM (top of the series), tumour line B.
Where [7] appears, read: at 45.9 µM (top of the series), tumour line D.
[8] abbreviates: at 46 µM (top of the series), tumour line A.

With `CN[C@@H](C)Cc1ccccc1`, the activity, negative = cell killing in assay [1] (at 91.6 µM (top of the series), tumour line A) was -24.4%; in assay [1] (setting [4]) it was -1.76%; in assay [1] (setting [5]) it was 4.77%.

`CCN(CC)C(=O)[C@@H]1C=C2c3cccc4[nH]cc(c34)C[C@H]2N(C)C1`: the Potency entry in the assay on C33A, in the assay on Es-2, with HeLa, in the assay with Tov-21-G and in the assay on Tov112D was “inactive” each time. Moreover, the compound was classed as inactive in the assay on CAOV3, in the assay on CASKI, in the assay on Hek293T and with JEG-3. Also, the activity, negative = cell killing is -17.8% in assay [1] (setting [6]) and -16.6% in [1] (at 194 µM (top of the series), tumour line B).

As for `COc1cccc(C(=O)CCN[C@@H](C)[C@H](O)c2ccccc2)c1`, the Potency entry in the assay with C33A, in the assay on Es-2, in the assay on HeLa, with PA-1, in the assay with Tov-21-G and in the assay on Tov112D was “inactive” throughout. In addition, the result in the assay with CAOV3, with CASKI, in the assay with Hek293T, in the assay on JEG-3 and with SKOV3 was inactive. The Potency in assay [1] (tumour line A) is 28.2 µM (active); in assay [1] (tumour line B), 22.4 µM (active); in assay [1] (tumour line D), 22.4 µM (active).

In the case of `CCCCCCCCCC(=O)O[C@H]1CC[C@H]2[C@@H]3CCC4=CC(=O)CC[C@@H]4[C@H]3CC[C@]12C`, the Potency result with C33A, in the assay on Es-2, in the assay on HeLa, with OV90, with PA-1 and in the assay on Tov-21-G was “inactive” each time. Also, the Potency result in the assay on Tov112D and with astro was “inactive” each time. For the same compound, the compound was classed as inactive in the assay with CAOV3, in the assay on CASKI, in the assay with Hek293T, in the assay on JEG-3 and in the assay on SKOV3. The results for the activity, negative = cell killing in [1] (setting [6]) and in [1] (setting [7]) were -3.32% and -5.94%, respectively.

As for `CC(=O)OCC1=C(C(=O)O)N2C(=O)[C@@H](N)[C@H]2SC1`, the Potency entry in the assay with C33A, with Es-2, in the assay on HeLa, with OV90, in the assay with PA-1 and in the assay with Tov-21-G was “inactive” each time. Also, the Potency result with Tov112D and in the assay on astro was “inactive” in each case. Moreover, the outcome with CAOV3, with CASKI, with Hek293T, with JEG-3 and in the assay with SKOV3 was inactive. Besides, the activity, negative = cell killing was -6.05% in assay [1] (at 21.2 µM (top of the series), tumour line B); -13.7% in [1] (at 21.2 µM (top of the series), tumour line D); -21.2% in assay [1] (at 21.3 µM (top of the series), tumour line A).

As to `CC(C)(C)c1ccc(O)cc1`, the Potency result in the assay on C33A, with Es-2, in the assay on HeLa, with OV90, with PA-1 and in the assay on Tov-21-G was “inactive” each time. The Potency result with Tov112D and in the assay on astro was “inactive” each time. Also, the result with CASKI, in the assay on Hek293T and in the assay on JEG-3 was inactive. The values for the activity, negative = cell killing in [1] (setting [6]), in [1] (setting [7]) and in assay [1] (setting [8]) were -7.29%, 7.61% and -21%, respectively.

`COC(=O)C(c1ccccc1)C1CCCCN1` (centres undefined): the activity, negative = cell killing in assay [1] (setting [6]) is -10.4%; in assay [1] (setting [7]), 3.11%; in [1] (setting [8]) it was -16.7%. Also, the Potency result in the assay with astro is “inactive”. The max response in assay [2] was 1.26% and 1.36%. Besides, the call in assay [3] was inactive.

As for `O=C1Nc2ccc(Cl)cc2C(c2ccccc2Cl)=NC1O` (centres undefined), the activity, negative = cell killing was 0.661% in assay [1] (setting [6]), -9.55% in [1] (setting [7]) and -25.3% in assay [1] (setting [8]). The Potency result in the assay with astro is “inactive”.

In the case of `CN=C1CN(O)C(c2ccccc2)=c2cc(Cl)ccc2=N1`, the activity, negative = cell killing in assay [1] (setting [6]) is -15.1% and 1.01%; in assay [1] (setting [7]) it was -14.7% and -15.6%. Besides, in [1] (tumour line A), the Potency was 11.2 µM (active). Also, in the assay with astro, the Potency result is “inactive”.

On to `Cc1nnc2n1-c1ccc(Cl)cc1C(c1ccccc1)=NC2`, for which the activity, negative = cell killing in assay [1] (setting [7]) was 7.45%.

In the case of `CN1C[C@H](C(=O)N[C@]2(C)O[C@@]3(O)[C@@H]4CCCN4C(=O)[C@H](Cc4ccccc4)N3C2=O)C=C2c3cccc4[nH]cc(c34)C[C@H]21`, the activity, negative = cell killing in assay [1] (setting [6]) is -13.4%. In [1] (tumour line A), the Potency is 14.1 µM (active). In addition, the Potency entry in the assay with astro was “inactive”. In addition, the max response in assay [2] is 10% and -0.133%.

For the compound `CCCCCN(C)CCC(O)(P(=O)(O)O)P(=O)(O)O`, the figures for the activity, negative = cell killing in assay [1] (setting [6]), in assay [1] (setting [7]) and in [1] (setting [8]) were -6.41%, -6.48% and -14.8%, respectively. For the same compound, the Potency result in the assay on astro was “inactive”.

Take `O=C(Nc1ccc(Br)cc1)c1cc(Br)cc(Br)c1O`: the Potency result with C33A, with PA-1, in the assay with Tov-21-G and with Tov112D was “inactive” in each case. For the same compound, the call with CAOV3, in the assay on CASKI, in the assay with Hek293T and in the assay on SKOV3 was inactive. Further, the Potency in the assay on astro was 7.08 µM (active).

For the compound `O=C(O)/C=C\C(=O)O`, the activity, negative = cell killing was 0.272% in assay [1] (setting [6]); -6.85% in [1] (setting [7]); -28.3% in assay [1] (setting [8]); 3.02% in [1] (at 46.1 µM (top of the series), tumour line C). The Potency entry in the assay with astro is “inactive”.

As to `O=C1OC(CCN2CCCCC2)OC1(c1ccccc1)c1ccccc1` (centres undefined), the Potency result with C33A, with Es-2, with HeLa, in the assay with OV90, in the assay on PA-1 and with Tov-21-G was “inactive” throughout. Besides, the Potency result in the assay on Tov112D is “inactive”. Also, the outcome in the assay with CAOV3, in the assay on CASKI, with Hek293T, in the assay on JEG-3 and with SKOV3 was inactive.

As for `C[C@]12CCC(=O)C=C1CC[C@@H]1[C@@H]2CC[C@]2(C)C(=O)CC[C@@H]12`, the Potency entry in the assay on C33A, with Es-2, with OV90, in the assay on Tov-21-G and in the assay on Tov112D was “inactive” each time. Besides, the call in the assay on CASKI, in the assay on Hek293T, in the assay with JEG-3 and in the assay with SKOV3 was inactive. The activity, negative = cell killing in [1] (setting [6]) is -22.1%. In assay [1] (tumour line A), the Potency is 10 µM (active). The max response in assay [2] is 5.29% and 4.66%.

For `O=C1Nc2ccc(Cl)cc2C(c2ccccc2)=NC1O` (centres undefined), the activity, negative = cell killing is -7.13% in assay [1] (setting [6]), -25.5% in [1] (setting [7]), -11.1% in [1] (setting [4]) and -11.5% in [1] (setting [5]). The Potency in [1] (tumour line A) is 39.8 µM (active).
